In PubChem BioAssay AID1159580 (chemical genetic matrix, 2015):
About 2,000 (36%) of roughly 5,500 compounds were called active. About 18% were inconclusive and are not listed. No stated cut-off is given here; in the data, active means normalized growth mostly below about 0.91 (no sharp cut-off); inconclusive means no clear call, values can overlap the other calls; inactive means mostly above about 0.92. The list shows a part of the results.

Assay: chemical genetic growth profiling, strain panel (AID 1159580);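 further: tested at 20 µM; growth read once vehicle control cultures reached saturation at 30 °C; 1 = growth at the plate median or of vehicle wells; lower values mean less growth of the strain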
Settings: S. cerevisiae deletion strains, growth OD

Measured: normalized growth

CO[C@H]1/C=C/O[C@@]2(C)Oc3c(C)c(O)c4c(O)c(c(/C=N/N5CCN(C)CC5)c(O)c4c3C2=O)NC(=O)/C(C)=C\C=C\C(C)[C@H](O)[C@@H](C)[C@@H](O)[C@@H](C)[C@@H](OC(C)=O)[C@@H]1C (stereo partly specified)
inactive: locus YJR043C, strain POL32, active compounds read low 0.998 | locus YJR066W, strain TOR1, active compounds read low 1 | locus YKL009W, strain mrt4, active compounds read low 1.02 | locus YKL068W, active compounds read low 1.01 | locus YKL085W, strain MDH1 (second series), active compounds read low 1.01 | locus YKL085W, strain MDH1, active compounds read low 1.01 | locus YKL160W, strain elf1, active compounds read low 1.02 | locus YKR001C, strain vps1, active compounds read low 1.02 | locus YKR026C, strain gcn3, active compounds read low 1.03 | locus YKR091W, strain srl3, active compounds read low 1.02 | locus YLL001W, strain dnm1, active compounds read low 1.02 | locus YLL026W, active compounds read low 1.01 | locus YLL041C, strain sdh2, active compounds read low 1.02 | locus YLR027C, strain aat2, active compounds read low 1.02 | locus YLR039C, strain RIC1, active compounds read low 1.02 | locus YLR058C, strain SHM2, active compounds read low 1.02 | locus YLR102C, strain apc9, active compounds read low 1.02 | locus YLR113W, strain HOG1, active compounds read low 1.05 | locus YLR221C, strain rsa3, active compounds read low 1 | locus YLR258W, strain gsy2, active compounds read low 1.02 | locus YLR262C, strain YPT6 (second series), active compounds read low 0.982 | locus YLR262C, strain YPT6, active compounds read low 1.05 | locus YLR268W, strain sec22, active compounds read low 1.03 | locus YLR320W, strain mms22, active compounds read low 1.01 | locus YLR330W, strain CHS5, active compounds read low 1.01 | locus YLR342W, strain FKS1 (second series), active compounds read low 0.98 | locus YLR342W, strain FKS1, active compounds read low 1.02 | locus YLR357W, strain rsc2, active compounds read low 1.03 | locus YLR370C, strain arc18, active compounds read low 1.02 | locus YLR371W, strain rom2, active compounds read low 1.02 | locus YLR384C, strain iki3, active compounds read low 1.02 | locus YLR418C, strain cdc73, active compounds read low 1.02 | locus YML016C, strain PPZ1, active compounds read low 1.01 | locus YML032C, strain rad52, active compounds read low 1.02 | locus YML120C, strain ndi1, active compounds read low 1.01 | locus YML124C, strain tub3, active compounds read low 1.03 | locus YMR058W, strain fet3, active compounds read low 1.03 | locus YMR078C, strain ctf18, active compounds read low 1.02 | locus YMR125W, strain sto1, active compounds read low 1.04 | locus YMR129W, active compounds read low 1.02 | locus YMR205C, strain PFK2, active compounds read low 1.01 | locus YMR223W, strain ubp8, active compounds read low 1.02 | locus YMR231W, strain pep5, active compounds read low 1.02 | locus YMR307W, strain GAS1, active compounds read low 0.927 | locus YNL067W, strain RPL9B, active compounds read low 1.04 | locus YNL071W, strain lat1, active compounds read low 1.02 | locus YNL153C, strain GIM3, active compounds read low 1.02 | locus YNL183C, strain NPR1, active compounds read low 1.01 | locus YNL209W, strain ssb2, active compounds read low 1.02 | locus YNL233W, strain BNI4, active compounds read low 1.02 | locus YNL248C, strain rpa49, active compounds read low 1.02 | locus YNL250W, strain rad50, active compounds read low 1.01 | locus YNL271C, strain bni1, active compounds read low 1.02 | locus YNL298W, strain CLA4, active compounds read low 1.03 | locus YNL307C, strain MCK1, active compounds read low 1.02 | locus YNL322C, strain KRE1 (second series), active compounds read low 1.01 | locus YNR049C, strain mso1, active compounds read low 1.03 | locus YNR052C, strain pop2, active compounds read low 1.02 | locus YOL006C, strain TOP1, active compounds read low 1.11 | locus YOL012C, strain htz1 1.35 | locus YOL147C, strain pex11, active compounds read low 1.02 | locus YOR001W, strain rrp6, active compounds read low 1.01 | locus YOR061W, strain CKA2, active compounds read low 1.01 | locus YOR069W, strain VPS5, active compounds read low 1.01 | locus YOR070C, strain gyp1, active compounds read low 1.03 | locus YOR080W, strain dia2, active compounds read low 1.03 | locus YOR083W, strain WHI5, active compounds read low 1.02 | locus YOR106W, strain vam3, active compounds read low 1.03 | locus YOR136W, strain idh2, active compounds read low 1.02 | locus YOR144C, strain elg1, active compounds read low 1.02 | locus YOR184W, strain ser1, active compounds read low 1.02 | locus YOR231W, strain MKK1, active compounds read low 1.02 | locus YOR265W, strain rbl2, active compounds read low 1.04 | locus YOR270C, strain vph1, active compounds read low 0.999 | locus YOR290C, strain snf2, active compounds read low 1.01 | locus YOR316C, strain cot1, active compounds read low 1.01 | locus YPL051W, strain arl3, active compounds read low 1.03 | locus YPL078C, strain atp4, active compounds read low 1.01 | locus YPL106C, strain sse1, active compounds read low 1 | locus YPL240C, strain hsp82, active compounds read low 1.02 | locus YPL256C, strain CLN2, active compounds read low 1.06 | locus YPR119W, strain clb2, active compounds read low 1.02 | locus YPR141C, strain kar3, active compounds read low 1.02 | locus YPR163C, strain tif3, active compounds read low 1.01 | locus YPR167C, strain met16, active compounds read low 1.03 | strain wtn01, active compounds read low 1
